Bioassay records (PubChem)
SW480 rereplic: A quantitative high throughput screen for small molecules that induce DNA re-replication in SW480 colon adenocarcinoma cells; SW480 DNA re-replication, Hoechst DNA content imaging, 48 h; Potency, µM (titrated, usually from 46.1 µM), most hits filed as activators; 340,000 tested, 1.8% active; AID 624297, 2012; further: nearly all actives have a fitted effect of over 55% in size
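SW480 cells exposed to compounds for 48 hr at 37 C, 5% CO2, then Hoechst-stained 40 min. Nuclear DNA content imaged by fluorescence scanning (405 nm excitation, 500-530 nm emission); re-replication scored as increased high-intensity nuclei.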
MCF10A rerep: A quantitative high throughput screen for small molecules that induce DNA re-replication in MCF 10a normal breast cells; MCF 10A DNA re-replication, Hoechst nuclear intensity, 48 h; Potency, µM (doses to about 46.1 µM), usual class: activators; 350,000 tested, 2.9% active; AID 624296, 2012; further: nearly all actives have a fitted effect of over 50% in size
KB-V1 MDR tox: qHTS assay for MDR1-selective chemotherapeutics: Primary screen using the drug-selected MDR subline cells KB-V1. KB-V1 MDR cells viability, CellTiter-Glo, 72 h. Potency, µM (doses to about 46.1 µM), actives largely listed as cytotoxic. 400,000 tested, 3.4% active. AID 1347076, 2019; further: nearly all actives have a fitted effect of over 60% in size
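qHTS viability screen in drug-selected KB-V1 MDR cells: 72 h compound treatment at 37 degrees C, ATP luminescence end point.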
PINK1 modulator: A Quantitative High throughput Screen to Identify Chemical Modulators of PINK1 Expression; PINK1 immunofluorescence, high-content cytometry, 24 h; Potency, µM (doses to about 76.6 µM), actives largely listed as activators; 410,000 tested, 0.2% active; AID 624263, 2012; active means well fitted activation curve with a large enough effect; inconclusive means small, poorly fitted or top-dose-only effect; cell line not stated here; further: nearly all actives have a fitted effect of over 65% in size
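Fluorescence from anti-PINK1 antibody, together with nuclear and cell stains, was scanned on a laser-scanning cytometer. Before staining, stable-line cells were incubated 24 hours with compounds at 5 concentrations; primary antibody 12 h at 10 degrees C.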
PTAP TSG101 blk: qHTS Assay for Iinhibitors of HIV-1 Budding by Blocking the Interaction of PTAP/TSG101; Tumor susceptibility gene 101 protein (Homo sapiens), Q99816; Fluorescence polarization, FITC-PTAP peptide / Tsg101 binding; AID 493005, 2010; Potency, µM (series often up to 115 µM), hits mostly inhibitors; 340,000 tested, under 10 active; active means well fitted inhibition curve with a large enough effect in the main read-out, with a control signal flat, not every such curve was filed as active; inconclusive means small, poorly fitted or top-dose-only effect, or effect the other way, or a change in a side signal; inactive means no such curve, though single readings can be large or run the other way
Target sequence (Q99816 whole entry, looked up): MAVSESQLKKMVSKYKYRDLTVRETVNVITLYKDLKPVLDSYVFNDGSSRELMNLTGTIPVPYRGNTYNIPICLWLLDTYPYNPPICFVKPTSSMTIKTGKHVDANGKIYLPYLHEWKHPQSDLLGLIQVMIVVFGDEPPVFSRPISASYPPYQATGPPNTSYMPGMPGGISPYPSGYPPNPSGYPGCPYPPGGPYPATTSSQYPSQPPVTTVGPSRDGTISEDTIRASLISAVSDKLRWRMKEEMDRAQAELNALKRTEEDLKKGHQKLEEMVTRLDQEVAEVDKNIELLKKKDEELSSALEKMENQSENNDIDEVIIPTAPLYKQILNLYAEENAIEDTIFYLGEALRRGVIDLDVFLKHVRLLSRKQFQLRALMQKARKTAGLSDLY
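Fluorescence anisotropy tracks displacement of a FITC-tagged PTAP peptide (50 nM) from the Tsg101 binding domain (10 uM), following a 20 min room-temperature incubation at pH 7.5.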
KB-3-1 cytotox: qHTS assay for MDR1-selective chemotherapeutics: Primary screen using the parental adenocarcinoma cell KB-3-1 | KB-3-1 viability, CellTiter-Glo ATP luminescence, 72 h | Potency, µM (series often up to 46.1 µM), hits mostly cytotoxic | 400,000 tested, 1.4% active | AID 1347075, 2019; further: nearly all actives have a fitted effect of over 60% in size
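Viability of parental KB-3-1 cells, measured by CellTiter-Glo luminescence, followed a 72 h incubation at 37 °C with pinned compounds in phenol-red-free DMEM containing 10% FBS.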
Each line names hits and unclear results; the compound was inactive in the other large screens. A selection: hits, their analogues and other compounds. The true share with any hit is near 6.8%. Unless noted, the call rests on the fitted dose curve; in most records, active means well fitted curve in the direction sought with a large enough effect; inconclusive means small, poorly fitted or top-dose-only effect, or another doubt; inactive means no such curve, though single readings can be large; an effect the other way counts as inactive or inconclusive.

O=C(Cc1ccccc1Cl)Nc1cc(S(=O)(=O)N2CCOCC2)ccc1N1CCOCC1	KB-V1 MDR tox 16µM
C[n+]1c2n(c3ccccc31)N=C(c1ccc(Cl)cc1)CS2	SW480 rereplic inconclusive, PINK1 modulator inconclusive, KB-3-1 cytotox 5.8µM
COC(=O)C1=C(C)NC(=O)/C1=C\c1cc(C)n(-c2c(C)cccc2C)c1C	SW480 rereplic inconclusive, MCF10A rerep 5.8µM (no result: PINK1 modulator)
CN(C)c1ccc(/C=C/C(=O)c2cccc(Br)c2)cc1	SW480 rereplic inconclusive, MCF10A rerep 16.4µM, KB-V1 MDR tox inconclusive, PTAP TSG101 blk inconclusive
CCc1ccc2occ(CC(=O)Nc3c(C(=O)c4ccccc4)oc4ccccc34)c2c1	none (no result: SW480 rereplic, MCF10A rerep, PTAP TSG101 blk)
COc1ccc(NC(=O)c2cc(-c3ccc(C)o3)nc3ccccc23)cc1OC	KB-V1 MDR tox 16µM, KB-3-1 cytotox inconclusive
FC(F)(F)c1cccc(NC(=S)NC2CCCC2)c1	MCF10A rerep inconclusive, KB-V1 MDR tox inconclusive, PINK1 modulator inconclusive, KB-3-1 cytotox 18.4µM
C(=N\N1CCN(C2c3ccccc3-c3ccccc32)CC1)/c1ccccn1	MCF10A rerep inconclusive, KB-V1 MDR tox 18µM, KB-3-1 cytotox inconclusive
CNc1cc(-n2nc(C)cc2-c2ccccc2)ncn1	none
CCCCCCSc1ccc(-c2nc3ccc(C)cn3c2NCCCC)cc1OC	KB-V1 MDR tox 20.6µM, PINK1 modulator inconclusive, KB-3-1 cytotox inconclusive (no result: SW480 rereplic, MCF10A rerep, PTAP TSG101 blk)
COc1ccc(CNc2ncnc3nc[nH]c23)cc1	none (no result: SW480 rereplic, MCF10A rerep, PTAP TSG101 blk)
COc1ccc(-c2csc3nc(-c4cccnc4)nc(Cl)c23)cc1OC	SW480 rereplic inconclusive, MCF10A rerep 18.4µM
COC(=O)N/N=C/c1cn(Cc2c(Cl)cccc2Cl)c2ccccc12	KB-V1 MDR tox 16µM
O=c1c2c(nc(NCCO)n1CC1CCCCC1)-c1ccccc1CC21CCCC1	MCF10A rerep 23.1µM, KB-V1 MDR tox inconclusive, KB-3-1 cytotox inconclusive
Cc1ccc(/C=C/c2onc(C)c2S(=O)(=O)N2CCC(C(=O)NCc3ccc(N(C)C)cc3)CC2)cc1	none (no result: SW480 rereplic, MCF10A rerep, KB-V1 MDR tox, PTAP TSG101 blk, KB-3-1 cytotox)
O=C(NNC(=O)C1[C@H]2CCCC[C@@H]12)c1ccc(=O)oc1 (stereo not given in full)	SW480 rereplic 2.3µM, KB-V1 MDR tox inconclusive
COc1ccc(C(=O)C(CCC(CNC(C)(C)C)C(=O)c2ccc(OC)cc2)CNC(C)(C)C)cc1 (stereo not given)	SW480 rereplic 2.91µM, MCF10A rerep 5.8µM, KB-V1 MDR tox inconclusive, KB-3-1 cytotox inconclusive
Oc1ccccc1N1CCN(c2ncnc3scc(-c4ccccc4)c23)CC1	SW480 rereplic inconclusive, MCF10A rerep 21µM, KB-V1 MDR tox inconclusive, KB-3-1 cytotox inconclusive
COc1ccc(N=C2C(=S)N(c3ccc(OC)cc3)C(=NS(=O)(=O)c3ccccc3)N2c2ccccc2)cc1	KB-V1 MDR tox inconclusive
O=C(NCCCN1CCN(c2ccccc2F)CC1)C1COc2ccccc2C1 (stereo not given)	none (no result: SW480 rereplic, MCF10A rerep, PTAP TSG101 blk)
Cc1cccc(-n2ncc(C(=O)N3CCN(Cc4ccccc4)CC3)c2C2CCN(C(=O)OC(C)(C)C)CC2)c1	none (no result: SW480 rereplic, MCF10A rerep, PTAP TSG101 blk)
O=Cc1cn(-c2ccccc2)nc1-c1cc2cc(O)ccc2oc1=O	none
C=C1CC2C(CCC3(C)C2CCC3(O)C(C)=O)C2(C)CCC(=O)C=C12 (stereo not given)	MCF10A rerep 23.1µM, KB-V1 MDR tox 20.6µM, KB-3-1 cytotox 20.6µM
CC(=Nc1ccccc1)C1=C(O)C(CC(C)C)NC1=O (stereo not given)	KB-V1 MDR tox 23.1µM
CCOc1ccc(NC(=O)CSC2=Nc3ccccc3C3=NC(CC(=O)NCc4ccccc4OC)C(=O)N23)cc1 (stereo not given)	none (no result: SW480 rereplic, MCF10A rerep, PTAP TSG101 blk)
CN(C)c1ccc(CNC(=O)C2Cc3c(-c4cccc(C(N)=O)c4)ccnc3O2)cc1 (stereo not given)	none (no result: SW480 rereplic, MCF10A rerep, PTAP TSG101 blk)
COc1cccc(Cn2c(C)c(CNCc3cccc(C)c3)c(C(=O)O)c2C)c1	none (no result: SW480 rereplic, MCF10A rerep, PTAP TSG101 blk)
C=CCN1C(=O)N(/C=C/C)c2cccc3cccc1c23	MCF10A rerep 20.6µM, KB-V1 MDR tox inconclusive
Cc1ccc2c(c1)nnn2C1CCN(CC(=O)N(c2ccccc2)c2ccccc2)CC1	KB-V1 MDR tox 9.2µM, KB-3-1 cytotox inconclusive
CCOc1ccccc1NC1=CC(=O)CC(c2ccccc2)C1 (stereo not given)	SW480 rereplic inconclusive, MCF10A rerep inconclusive, KB-V1 MDR tox inconclusive
Cc1ccc(-c2cc(C(F)F)n3ncc(C(=O)Nc4c(C)nn(Cc5c(Cl)cccc5Cl)c4C)c3n2)cc1	MCF10A rerep inconclusive
NC(=O)Cn1c(=O)n(-c2ccc(F)c(Cl)c2)c(=O)c2sc3ccccc3c21	none (no result: SW480 rereplic, MCF10A rerep, PTAP TSG101 blk)
COc1ccc(CNc2nc(NCc3ccc(OC)cc3)c3[nH]cnc3n2)cc1	MCF10A rerep 11.6µM, KB-3-1 cytotox inconclusive
Cc1ccc(NC(=O)/C(C#N)=C(\N)C(Cl)(Cl)Cl)nc1	MCF10A rerep 18µM, KB-V1 MDR tox inconclusive, PTAP TSG101 blk inconclusive, KB-3-1 cytotox 18µM
COc1ccc(C(=O)NCCN(C)C)c2nc3ccccc3cc12	SW480 rereplic inconclusive, KB-V1 MDR tox 8.2µM, KB-3-1 cytotox inconclusive
CCCCN1C(=O)C(O)(c2c[nH]c3ccccc23)c2cc(Br)ccc21 (stereo not given)	none (no result: SW480 rereplic, MCF10A rerep, PTAP TSG101 blk)
O=c1c(N2CCN(c3cccc(Cl)c3)CC2)csc2ccccc12	none (no result: SW480 rereplic, MCF10A rerep, PTAP TSG101 blk)
CC(=C/c1ccccc1)/C=N/n1cnnc1	none (no result: PINK1 modulator)
COc1ccc2c(c1)c(/C=N/Nc1nc3ccccc3[nH]1)c(C)n2C	SW480 rereplic inconclusive, MCF10A rerep 21µM
COc1cc(CNC(C)(C)CO)cc(Br)c1OCc1ccc(Cl)cc1Cl	MCF10A rerep 18µM, KB-V1 MDR tox 18µM, KB-3-1 cytotox inconclusive
O=S(=O)(c1cccc(C(F)(F)F)c1)N1CCC(c2nc3ccccc3[nH]2)CC1	MCF10A rerep inconclusive
COc1ccc(OC)c(NC(=O)c2cnc(Nc3ccccc3OC)c3ccccc23)c1	SW480 rereplic 3.26µM, KB-V1 MDR tox 6.51µM, PINK1 modulator inconclusive, KB-3-1 cytotox 7.31µM
COc1ccc(S(=O)(=O)N(CC(=O)Nc2ccc(S(=O)(=O)N3CCOCC3)cc2)c2ccccc2)cc1	KB-V1 MDR tox 5.2µM, KB-3-1 cytotox inconclusive
COc1ccc(C2=Nc3ccccc3N(C(=O)c3ccc4c(c3)OCO4)C2C(=O)NCc2ccccc2)cc1 (stereo not given)	KB-V1 MDR tox inconclusive, KB-3-1 cytotox 4.6µM (no result: SW480 rereplic, MCF10A rerep, PINK1 modulator, PTAP TSG101 blk)
COc1ccccc1CNCC(=O)Nc1cc(S(=O)(=O)N2CCOCC2)ccc1Cl	KB-V1 MDR tox inconclusive
